High-throughput results as filed in PubChem.
Sampled rows, rich in hits. Any-hit rate of the full collection: about 1.5%.
RAD54 branch: RAD54 (human) branch migration inhibition; Q92698; RAD54 Holliday junction branch migration, FAM/BHQ fluorescence; 360,000 tested, 0.14% active; inhibition, % at 10.4 µM; AID 602329;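 active = mean normalized replicate activity at least 40 and at least half of replicates scoring 40 or more; inconclusive = only one of the two criteria met; inactive = mean below 40 and under half of replicates reaching 40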;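 also: 0% = median of neutral control wells and 100% = median of positive control wells; inhibitors cause a drop in the FAM fluorescence signal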
dFosB activator: enhances mouse delta FosB homodimer DNA binding; P13346; purified delta FosB, TAMRA-CDK5 oligo fluorescence polarization; percent of positive-control signal above neutral wells; activation, % at 25 µM; 340,000 tested, 0.99% active;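 active = mean activation above about 17%, with every replicate also reaching it, limit read from the data, passing the limit was not always enough; inconclusive = only one of the two conditions met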
Target sequence (P13346 whole entry, looked up): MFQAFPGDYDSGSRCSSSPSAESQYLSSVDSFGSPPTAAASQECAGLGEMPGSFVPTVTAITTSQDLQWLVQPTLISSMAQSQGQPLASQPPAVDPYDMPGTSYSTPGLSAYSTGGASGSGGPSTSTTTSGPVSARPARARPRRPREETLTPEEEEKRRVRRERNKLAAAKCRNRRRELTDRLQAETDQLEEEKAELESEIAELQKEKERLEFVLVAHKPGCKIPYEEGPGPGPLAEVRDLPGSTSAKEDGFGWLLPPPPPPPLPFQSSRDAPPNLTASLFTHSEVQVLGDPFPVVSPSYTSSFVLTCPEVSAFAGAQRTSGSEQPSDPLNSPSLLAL
CFTR F508del cor: correctors of CFTR F508del function in bronchial epithelial cells. CFBE cells, YFP halide quenching; stimulated with forskolin plus potentiator P3; % fluorescence drop versus neutral controls. 350,000 tested, 0.36% active. activity (quench increase), % at 7.58 µM;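 active = mean added fluorescence quench of at least 8% versus neutral control, with both replicates also reaching 8%; inconclusive = only one of the mean or replicate conditions met; inactive = mean below 8% and not both replicates reaching 8%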;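 also: cells transiently co-express mutant CFTR-F508del with the halide-sensitive YFP; corrector assay measuring rescue of mutant channel to the surface after 24 h compound exposure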
Glyco luc inh: blocks N-linked glycosylation in D54 reporter cells; D54 ERlucT glycosylation luciferase reporter, 24 h; percent of 100 nM tunicamycin response; reporter increase, % at 12.5 µM; 360,000 tested, 0.23% active;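 active = mean luciferase reporter signal, scaled so untreated is 0 and the glycosylation-blocking control 100, at or above a set limit in every replicate; inconclusive = mean reaches the limit but not every replicate does; inactive = mean below the limit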;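 also: luciferase carries N-glycosylation sites so blocking glycosylation raises the light; 0% = median of neutral control wells and 100% = median of 100 nM tunicamycin wells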
PvdQ inh: P. aeruginosa PvdQ acylase inhibition | 340,000 tested, 0.063% active | purified PvdQ acylase, fluorescence plate reader | inhibition, % at 10 µM; in the data active = inhibition above about 30%, passing the limit was not always enough; inconclusive = no clear call, values can overlap the other calls;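 also: 0% = vehicle neutral wells and 100% = reference inhibitor wells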
RAD52 anneal inh: RAD52 (human) annealing inhibition; P43351; recombinant RAD52 DNA annealing, FRET fluorescence; inhibition, % at 18.7 µM; 360,000 tested, 0.46% active;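 active = every replicate showing at least 50% inhibition; inconclusive = mean inhibition at least 50% but not in every replicate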
DNA binding: counter-screen for Rad54 inhibitors: DNA binding compounds | shares compounds with RAD54 branch | AC50, µM (series often up to 35 µM), for the others: at the top dose activity change, negative = DNA binding | AID 651673 | Acridine orange-DNA displacement, fluorescence polarization, 20 min | 460 tested, 8% active;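 active = signal drop giving an AC50 within twice the top valid tested concentration of each sample, actives reach about 35 µM in these data; inactive = activity opposite to expected, plus the rest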;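 also: polarization loss reports compound binding to salmon sperm DNA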
DNA binder FP: binds DNA, flagging false RAD52 inhibitor hits. Salmon sperm DNA/acridine orange FP displacement, DNA binding. shares compounds with RAD52 anneal inh. AID 652128. 1,000 tested, 8% active. AC50, µM;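 active = fitted half-maximal concentration for signal loss at or below twice the highest dose tested, in every separate run, actives reach about 64 µM in these data; inconclusive = runs disagree, or flat partial signal loss, or poor fit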
* hit, by the source's call; i = inactive; ? = inconclusive; . = not tested or not shown; ! = not confirmed by another sample.

SMILES | RAD54 branch | dFosB activator | CFTR F508del cor | Glyco luc inh | PvdQ inh | RAD52 anneal inh | DNA binding | DNA binder FP
Cc1ccc(C(=O)c2oc3ccc(Cl)cc3c2NC(=O)CN2CCN(C)CC2)cc1 | 82* | -4 | -2 | -8 | -6 | 82* | 1% | i
C[C@H]1CN([C@@H](C)CO)C(=O)c2cc(C#CCN(C)C)cnc2O[C@@H]1CN(C)S(=O)(=O)c1ccccc1 | -8 | . | 1 | . | . | 0 | . | .
CN1CCN(CCCCOc2ccccc2C=O)CC1 | 19 | 4 | 0 | -5 | -13 | 87* | . | i
c1ccc2c(NCCCN3CCOCC3)c3ccccc3nc2c1 | . | . | 11* | . | . | 93* | . | 33µM*
CCN(CC)CCOC(=O)c1ccc(N/C=C(/C#N)c2nc(-c3ccc(OC)c(OC)c3)cs2)cc1 | . | 165* | -1 | -3 | 7 | 70* | . | i
CC(=O)N(C)C[C@H]1Oc2ncc(-c3ccccc3F)cc2C(=O)N([C@@H](C)CO)C[C@@H]1C | 7 | . | -1 | . | . | -3 | . | .
CC(C)NC(=O)Nc1ccc2c(c1)C(=O)N([C@@H](C)CO)C[C@@H](C)[C@H](CN(C)C(=O)Nc1ccc(C(F)(F)F)cc1)OCCCC[C@@H](C)O2 | -6 | . | 5 | . | . | -8 | . | .
CCC(=O)N1CC2(C1)[C@H](c1ccccc1)[C@H](CO)N2CC1CCOCC1 | . | . | -3 | . | . | -1 | . | .
CCN1CCN(c2cc(C)c3cc(NC(=S)NCCCN4CCc5ccccc5C4)ccc3n2)CC1 | 98* | 37* | -2 | -5 | -14 | 106* | -8% | i
CCOc1ccc(NC(=O)c2ccc(NC(=O)COC(=O)Cc3ccc(OC)cc3)cc2)cc1 | . | 1 | 1 | 3 | 7 | -19 | . | .
c1ccc(CNc2c3ccccc3nc3ccccc23)cc1 | 83* | 38* | 11* | 24 | -6 | 84* | 29µM* | ?
Cc1cc(NC(=O)CSc2nc(N)c(NC(=O)c3ccccc3)c(=O)[nH]2)no1 | . | 11 | . | -1 | 2 | -5 | . | .
CCCCCCCCCCCCCCCC[n+]1cccc(C(=O)N(CC)CC)c1 | 40 | 16 | 5 | -4 | 7 | 88* | . | i
COc1cc(C(=O)NC2CCN(C)CC2)ccc1Nc1ncc2c(n1)N(C1CCCCC1)CCC(=O)N2C | 78* | -20 | -2 | 52* | 8 | 97* | 13% | i
CCOC(=O)c1ccc[n+](C(C)C(=O)c2ccc(-c3ccccc3)cc2)c1 (stereo unspecified) | . | -5 | . | 1 | 8 | . | . | .
COc1ccccc1C#Cc1ccc2c(c1)O[C@H](CN(C)Cc1cccnc1)[C@H](C)CN([C@H](C)CO)S2(=O)=O | 3 | . | 2 | . | . | 14 | . | .
C[C@H](CO)N1C[C@H](C)[C@@H](CN(C)C(=O)Nc2ccc(C(F)(F)F)cc2)Oc2ccc(NC(=O)Cc3cn(C)c4ccccc34)cc2CC1=O | -8 | . | 0 | . | . | -17 | . | .
CN(CCCCCCCCCCN(C)C(=O)Oc1cccc([N+](C)(C)C)c1)C(=O)Oc1cccc([N+](C)(C)C)c1 | -5 | -7 | -4 | 1 | -4 | 52* | . | i
CN1CCN(CCCN2c3ccccc3Sc3ccc(C(F)(F)F)cc32)CC1 | 21 | 7 | 1 | -1 | -3 | 50*! | . | i
CC(C)NC(=O)Nc1ccc2c(c1)C(=O)N([C@@H](C)CO)C[C@@H](C)[C@@H](CN(C)C(=O)NC(C)C)OCCCC[C@H](C)O2 | -5 | . | 1 | . | . | 9 | . | .
CN(C)CCCNc1c2ccccc2nc2ccccc12 | 99* | 72* | 18* | -18 | 0 | 87* | 7.6µM* | 9.3µM*
CCN(CC)CC(O)Cn1c2ccccc2c2ccccc21 (stereo unspecified) | 13 | -2 | . | 3 | 6 | . | . | .
COCC(=O)N1CC2(CN(Cc3ccccc3)C2)c2c([nH]c3cc(OC)ccc23)[C@@H]1CO | . | . | 0 | . | . | 5 | . | .
COc1ccccc1Nc1nc(NCCCN(C)C)nc(N)c1[N+](=O)[O-] | 77* | ? | 3 | 4 | -9 | 95* | -19% | i
CN1c2ccc(Br)cc2[C@H]2[C@H](CCN2S(=O)(=O)c2cccc(F)c2)[C@@H]1CO | 14 | . | 1 | . | . | 1 | . | .
